FLuc inh = firefly luciferase inhibition; P08659; purified firefly luciferase, luminescence, 8 min; Potency, µM (series often up to 57.1 µM), most hits filed as inhibitors; 2.2% of 72,000 active; active means well fitted inhibition curve with a large enough effect; inconclusive means small, poorly fitted or top-dose-only effect; further: nearly all actives have a fitted effect of over 40% in size
Target sequence (P08659 whole entry, looked up): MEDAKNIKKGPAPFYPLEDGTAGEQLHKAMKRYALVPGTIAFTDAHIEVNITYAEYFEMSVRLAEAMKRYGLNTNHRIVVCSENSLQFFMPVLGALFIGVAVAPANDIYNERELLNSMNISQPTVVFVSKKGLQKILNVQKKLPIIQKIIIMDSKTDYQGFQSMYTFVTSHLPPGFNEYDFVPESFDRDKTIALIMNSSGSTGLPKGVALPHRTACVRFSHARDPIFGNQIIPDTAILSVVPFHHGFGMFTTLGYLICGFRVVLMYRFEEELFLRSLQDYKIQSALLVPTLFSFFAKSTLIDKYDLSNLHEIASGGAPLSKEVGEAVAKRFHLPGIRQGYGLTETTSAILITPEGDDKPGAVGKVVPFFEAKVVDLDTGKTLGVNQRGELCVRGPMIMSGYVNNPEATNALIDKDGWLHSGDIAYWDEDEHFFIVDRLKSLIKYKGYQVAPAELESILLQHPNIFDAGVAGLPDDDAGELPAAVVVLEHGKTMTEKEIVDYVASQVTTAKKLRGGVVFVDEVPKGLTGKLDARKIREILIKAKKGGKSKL
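Luminescence read-out after 8 min at room temperature; enzyme reaction used luciferin plus 10 uM ATP (linear range) in imidazole buffer pH 7.2 with KCl, MgCl2, Tween 20 and BSA. Each sample was run as a titration.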
Bst PK mod = pyruvate kinase (B. stearothermophilus) modulation | purified pyruvate kinase, luminescence ATP production; ribose 5-phosphate activator present at AC10 | 1.2% of 51,000 active | Potency, µM; in the data active means potency below about 11 µM; inconclusive means mostly about 12 µM to 25 µM;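 the screen sought inhibitors and activators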
Numbers stand for hits; n = inactive; u = inconclusive; x = no result shown; ! = a repeat was not active; [ ] = remark or other dose. This is a sample that favours compounds with a hit; in the whole collection about 2.5% have one here.

SMILES	FLuc inh	Bst PK mod
COc1cc2c(cc1O)CC[C@@H]1[C@@H]2CC[C@@]2(C)[C@H](O)CC[C@H]12	n	x
CCCOc1ccc(-c2nnc(-c3ccncc3)o2)cc1	n	1.57
Cc1occc1-c1nnc(SCc2nnc(-c3ccc(Cl)cc3)o2)n1C	n	4.52
Cc1ccc(S(=O)(=O)N[C@H]2COC(=O)CC=C[C@@H](C)[C@H]3C=C[C@H](O)[C@@H](COC(=O)CC=C[C@H]2C)O3)cc1	n[11.4 µM]	x
CCOc1ccc(-c2cnc(SCC(N)=O)nc2N)cc1	n	10
CN(C)c1ncc2nc(-c3ccccc3)c(=O)n(CCC#N)c2n1	n[11.4 µM]	x
c1ccc2[nH]c(CN3CCCCCC3)nc2c1	n	n
Cc1ccc(-c2nnc(N(C)C(=O)c3cccnc3)s2)cn1	n	n
COc1ccc(C(=O)Nc2cccc(C)c2)cc1	6.31µM	x
Cn1nnnc1SCc1nnc(-c2ccc(Cl)cc2)o1	n	n
CCC(=O)Nc1ccc2oc(-c3cccc(C)c3)nc2c1	2.51µM	2.08
CN(C)c1ccc(/C=N/n2ncc3ccccc32)cc1	3.98µM	1.88
CCCCC/C=C\C[C@H](O)/C=C\c1cccc(C[C@H](O)CCCCO)n1	n	x
COC(=O)CNc1c(-c2ccccn2)nc2ccc(Br)cn12	12.6µM	u
O=C(O)COCCN1CCN([C@@H](c2ccccc2)c2ccc(Cl)cc2)CC1	n	x
CO[C@H]1COC(=O)[C@H](C)COC(=O)[C@@H](OCc2ccccc2)/C=C\[C@@H]1C	n[11.4 µM]	x
Cc1occc1C(=O)Nc1sc2c(c1C(N)=O)CCCCC2	12.6µM	n
Cc1ccc(Oc2ccc(NC(=O)c3ccco3)cc2)cc1	n	x
CN1CCC[C@H](C(=O)OCC(=O)[C@]2(O)CC[C@@H]3[C@H]4CCC5=CC(=O)CC[C@@]5(C)[C@H]4[C@@H](O)C[C@]32C)C1	n[11.4 µM]	x
CCOC(=O)CNC(=O)c1cnn2cccnc12	n	n
CN1CCC[C@@H]1c1cccnc1.O=C(O)c1ccccc1O.O=C([OH2+])c1ccccc1O.O=C([OH2+])c1ccccc1O.[Mn]	n[11.4 µM]	x
O=C(Nc1sc2c(c1C(=O)O)CCCCC2)c1ccco1	20µM	x
Cc1nc(N)sc1-c1csc(Nc2ccccn2)n1	13µM	x
O=NN(Cc1ccc(Cl)cc1)[C@@H](C(=O)O)c1ccccc1	n[11.4 µM]	x
CCOc1ccc(NC(C)=O)cc1	n	x
SMILES	FLuc inh	Bst PK mod
CCN1C(=O)[C@H]2[C@H]3[C@H](O)[C@H](O)C/C(=N/NC(=O)OCc4ccccc4)[C@H]3CC[C@@H]2C1=O	n[11.4 µM]	x
COC(=O)c1[nH]c2c(c1C)C(=O)CCC2	n	n
CCOC(=O)C1CCN(c2nc3ccccc3nc2C(C#N)C(=O)OC(C)C)CC1 (stereo not given)	n	n
CCOc1ccc(NC(=O)c2oc3ccccc3c2NC(=O)C2CC2)cc1	n	n
O=C(Nc1ccccn1)c1cccnc1	n	n
Cc1nc(N)sc1-c1csc(Nc2ccc(Cl)cn2)n1	n	n
COc1cccc(C(=O)Nc2c(C)n[nH]c2C)c1	n	n
COc1ccc(OC)c(NC(=O)c2ccc(CN3CCOCC3)cc2)c1	n	x
COc1ccc(COC(=O)N/N=C2/C[C@@H](O)[C@@H](O)[C@@H]3[C@@H]4C(=O)N(Cc5ccc6c(c5)OCO6)C(=O)[C@H]4CC[C@@H]23)cc1	n[11.4 µM]	x
COc1ccc(CNC(=O)Nc2cccc(C)c2)cc1	n	n
CCOC(=O)N1CCN(C(=O)CSc2nnc(-c3ccc(C(C)(C)C)cc3)o2)CC1	1.3µM	x
COc1cc2nncc(SCc3ccc(Cl)c(Cl)c3)c2cc1OC	n[11.4 µM]	x
NC(=O)c1cnn2c(C(F)(F)F)cc(-c3ccc(F)cc3)nc12	n	2.7
COC(=O)Cn1ncc2c(C)n(Cc3ccccc3)c(C)c2c1=O	20µM	x
O=C(O)CCCSc1ccccc1	n[11.4 µM]	x
CN(C)S(=O)(=O)c1ccc(N2CCN(S(=O)(=O)c3ccc(F)cc3)CC2)c(Cl)c1	n	6.06
Cc1ccc(-c2cc(C(F)(F)F)n3ncc(C(=O)N4CCN(C)CC4)c3n2)cc1	n	x
Cc1c(C(=O)OC2CCC(C)CC2)[nH]c2c1C(=O)CCC2 (stereo not given)	16µM	x
Cc1ccc(S(=O)(=O)OCC(=O)O)cc1	n[11.4 µM]	x
Cn1c(NCc2ccco2)nc2c1c(=O)n(Cc1ccc(Cl)c(Cl)c1)c(=O)n2C	n	1.87
Cc1cc2ccc(OC(=O)c3ccc(N=C(N)N)cc3)cc2oc1=O	n[11.4 µM]	x
Cc1cccc2[nH]c(-c3ccc(NC(=O)c4ccco4)cc3)nc12	15.8µM	u
COc1ccccc1Nc1nnc(SCC(=O)N2CCCC2=O)s1	20µM	x
O=C(O)Cn1c(=O)oc2cc(S(=O)(=O)NC3CCCCC3)ccc21	n	x
C=CCn1c(/N=C/c2ccc(N(C)C)cc2)nc2ccccc21	3.98µM	1.41
CC1=CC(=O)CC(C)(C)[C@@]1(O)/C=C\C(C)=C\C(=O)O	n[11.4 µM]	x
Cc1cc(Cc2cc(C)c(N)cc2N)c(N)cc1N	n[11.4 µM]	x
O=C(O)c1cccc(COCC(F)(F)C(F)F)c1	n	n

Screening results (PubChem BioAssay)
